The values that follow come from ChEMBL document CHEMBL3988442, “University of Dundee, Small-Polar-MMV Screening Library” (2021).

For some of these results: Potency and affinity values are given separately.

Design in all cases: scale not given: direction of the effect not stated beside the values
Assay [1] deals with Protein translocase subunit SecA (Escherichia coli (strain K12)) (UniProt P10408). The assay is described as follows: Assay to Identify E. coli SecA ATPase Inhibitors. Format: functional. Conditions: 30 µM.
Sequence of Protein translocase subunit SecA (Escherichia coli (strain K12)) (P10408 whole entry): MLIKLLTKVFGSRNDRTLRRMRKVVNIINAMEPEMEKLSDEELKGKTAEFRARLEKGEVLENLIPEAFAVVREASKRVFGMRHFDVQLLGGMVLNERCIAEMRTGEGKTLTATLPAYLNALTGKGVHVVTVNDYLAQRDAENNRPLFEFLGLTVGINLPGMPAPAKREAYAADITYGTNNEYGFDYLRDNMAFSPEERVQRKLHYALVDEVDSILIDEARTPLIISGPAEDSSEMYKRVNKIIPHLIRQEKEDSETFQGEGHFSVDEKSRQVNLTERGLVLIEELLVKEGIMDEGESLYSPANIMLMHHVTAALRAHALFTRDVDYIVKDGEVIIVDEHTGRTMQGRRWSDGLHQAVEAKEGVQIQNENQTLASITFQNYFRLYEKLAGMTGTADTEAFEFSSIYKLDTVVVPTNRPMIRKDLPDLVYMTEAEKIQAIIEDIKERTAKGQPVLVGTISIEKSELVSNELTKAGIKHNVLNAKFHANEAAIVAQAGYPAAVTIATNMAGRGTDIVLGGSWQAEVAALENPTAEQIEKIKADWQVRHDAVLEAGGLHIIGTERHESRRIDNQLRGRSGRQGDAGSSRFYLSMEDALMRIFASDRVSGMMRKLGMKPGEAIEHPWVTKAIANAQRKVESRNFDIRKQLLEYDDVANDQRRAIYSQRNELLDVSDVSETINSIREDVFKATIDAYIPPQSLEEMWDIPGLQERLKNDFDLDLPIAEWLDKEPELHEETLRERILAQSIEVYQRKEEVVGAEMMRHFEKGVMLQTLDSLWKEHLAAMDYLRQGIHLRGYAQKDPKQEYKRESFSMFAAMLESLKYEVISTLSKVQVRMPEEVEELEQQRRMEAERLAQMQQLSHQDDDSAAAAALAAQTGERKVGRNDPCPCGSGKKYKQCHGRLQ
Assay [2] addresses T1, Ubiquitin-activating enzyme e1, putative (Leishmania donovani (strain BPK282A1)) (UniProt E9BSI1).
T1 sequence (whole entry): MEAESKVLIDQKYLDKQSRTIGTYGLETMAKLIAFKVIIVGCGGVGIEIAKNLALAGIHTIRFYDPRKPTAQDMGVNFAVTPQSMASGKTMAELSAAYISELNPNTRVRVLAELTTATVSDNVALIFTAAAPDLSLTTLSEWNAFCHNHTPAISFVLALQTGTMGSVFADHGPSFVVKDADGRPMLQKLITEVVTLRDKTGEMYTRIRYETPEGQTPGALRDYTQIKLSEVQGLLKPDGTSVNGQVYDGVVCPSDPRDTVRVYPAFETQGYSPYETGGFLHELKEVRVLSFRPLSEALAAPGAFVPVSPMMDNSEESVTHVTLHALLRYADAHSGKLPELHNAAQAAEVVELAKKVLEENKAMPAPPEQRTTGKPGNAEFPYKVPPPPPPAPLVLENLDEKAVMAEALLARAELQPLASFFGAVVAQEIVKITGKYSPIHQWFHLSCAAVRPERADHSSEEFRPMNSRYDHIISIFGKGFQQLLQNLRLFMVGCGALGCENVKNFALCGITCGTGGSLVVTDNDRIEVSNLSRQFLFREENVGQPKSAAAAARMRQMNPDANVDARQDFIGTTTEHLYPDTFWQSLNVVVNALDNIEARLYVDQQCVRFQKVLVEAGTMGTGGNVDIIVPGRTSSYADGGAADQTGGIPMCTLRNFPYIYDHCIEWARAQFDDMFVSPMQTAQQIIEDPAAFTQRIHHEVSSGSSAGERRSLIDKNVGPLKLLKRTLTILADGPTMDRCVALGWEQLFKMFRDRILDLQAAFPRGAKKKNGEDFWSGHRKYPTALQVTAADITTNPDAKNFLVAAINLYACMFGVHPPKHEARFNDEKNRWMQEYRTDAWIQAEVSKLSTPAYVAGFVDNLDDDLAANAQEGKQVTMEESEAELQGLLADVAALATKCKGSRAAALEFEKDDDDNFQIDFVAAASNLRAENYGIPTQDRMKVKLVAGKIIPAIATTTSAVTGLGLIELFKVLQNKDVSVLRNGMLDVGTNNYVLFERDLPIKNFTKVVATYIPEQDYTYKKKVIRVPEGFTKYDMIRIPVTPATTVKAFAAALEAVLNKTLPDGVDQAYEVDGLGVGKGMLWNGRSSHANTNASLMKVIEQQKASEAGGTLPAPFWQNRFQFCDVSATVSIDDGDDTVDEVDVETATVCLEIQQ
Kind of assay: Leishmania donovani Ubiquitin Activating Enzyme (LdE1). Format: functional. The note with it: 30 µM.

Assay [3] addresses AMP-activated protein kinase, AMPK (Homo sapiens) (UniProt P54646+O43741+P54619+Q9UGJ0+Q9Y478+Q13131+Q9UGI9). Kind of assay: AMP-dependent Kinase enzyme assay. An in vitro enzyme assay that detects ADP turnover that is directly proportional to AMPK activity. This uses naive AMPK that is activated during the assay with MK-8722. The note with it: 30 µM. Format: functional.
The target of assay [4] is Sialic acid-binding Ig-like lectin 9 (Homo sapiens) (UniProt Q9Y336). Kind of assay: Hs-Siglec9 ALPHAscreen SOP 20170721. Conditions: 10 µM.
Sequence of Sialic acid-binding Ig-like lectin 9 (Homo sapiens) (Q9Y336 whole entry): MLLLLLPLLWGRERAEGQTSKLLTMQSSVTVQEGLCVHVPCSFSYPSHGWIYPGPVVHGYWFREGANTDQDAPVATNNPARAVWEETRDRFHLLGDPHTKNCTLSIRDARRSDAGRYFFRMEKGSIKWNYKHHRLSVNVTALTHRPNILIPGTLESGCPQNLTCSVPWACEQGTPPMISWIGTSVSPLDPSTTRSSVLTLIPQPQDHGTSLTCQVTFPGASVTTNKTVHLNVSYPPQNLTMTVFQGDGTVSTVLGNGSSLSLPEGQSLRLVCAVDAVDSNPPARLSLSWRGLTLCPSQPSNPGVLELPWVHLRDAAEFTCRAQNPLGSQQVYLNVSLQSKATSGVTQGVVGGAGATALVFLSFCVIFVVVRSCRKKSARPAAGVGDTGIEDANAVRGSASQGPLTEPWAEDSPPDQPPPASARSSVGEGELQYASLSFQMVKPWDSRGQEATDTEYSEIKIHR
Another assay relates to Trypanosoma cruzi. The assay is described as follows: Trypanosoma cruzi phosphomannomutase and mannose-1-phosphate guanylyltransferase assay. Format: functional. Conditions: 10 µM.
For assay [5], the target named is T2, Arginase-2, mitochondrial (Homo sapiens) (UniProt P78540).
T2 sequence (whole entry): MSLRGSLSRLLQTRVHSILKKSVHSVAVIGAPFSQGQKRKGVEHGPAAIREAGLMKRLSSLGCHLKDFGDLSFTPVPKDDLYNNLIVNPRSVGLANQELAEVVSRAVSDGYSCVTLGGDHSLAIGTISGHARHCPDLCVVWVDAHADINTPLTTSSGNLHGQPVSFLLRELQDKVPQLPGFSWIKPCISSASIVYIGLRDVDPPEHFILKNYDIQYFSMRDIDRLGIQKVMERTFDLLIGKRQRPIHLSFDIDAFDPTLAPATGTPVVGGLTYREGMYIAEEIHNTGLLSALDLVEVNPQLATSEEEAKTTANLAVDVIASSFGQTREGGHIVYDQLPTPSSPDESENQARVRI
The assay is described as follows: in vitro enzyme assay to detect the production of urea directly proportional to the activity of Arginase II. Further: in the data most compounds retested in dose-response had high values. Format: functional. Conditions: 33.3 µM.

The target in assay [6] is T3, Proteasome subunit beta (Trypanosoma cruzi) (UniProt O96673).
T3 sequence (whole entry): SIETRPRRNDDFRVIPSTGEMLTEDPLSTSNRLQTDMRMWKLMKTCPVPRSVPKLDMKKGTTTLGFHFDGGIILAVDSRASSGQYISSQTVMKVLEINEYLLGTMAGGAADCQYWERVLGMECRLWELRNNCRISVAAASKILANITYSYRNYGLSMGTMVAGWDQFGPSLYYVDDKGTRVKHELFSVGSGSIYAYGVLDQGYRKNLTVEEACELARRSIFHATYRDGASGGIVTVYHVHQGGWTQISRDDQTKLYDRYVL
Kind of assay: Trypanosoma cruzi proteasome chymotrypsin-like activity (TcProtChymo) assay. Further: in the data most compounds retested in dose-response had high values. Conditions: 9.37 µM. Format: functional.

The species entered for a further assay is Homo sapiens. Kind of assay: To identify inhibition of the IFN signalling (Jak-Stat) pathway via expression of an eGFP reporter gene under the control of an IFN-stimulated response element (ISRE) containing MxA promoter. Format: functional. Conditions: 30 µM.
The target of assay [7] is T4, Tyrosyl-tRNA synthetase, putative (Trypanosoma cruzi (strain CL Brener)) (UniProt Q4DSP6).
T4 sequence (whole entry): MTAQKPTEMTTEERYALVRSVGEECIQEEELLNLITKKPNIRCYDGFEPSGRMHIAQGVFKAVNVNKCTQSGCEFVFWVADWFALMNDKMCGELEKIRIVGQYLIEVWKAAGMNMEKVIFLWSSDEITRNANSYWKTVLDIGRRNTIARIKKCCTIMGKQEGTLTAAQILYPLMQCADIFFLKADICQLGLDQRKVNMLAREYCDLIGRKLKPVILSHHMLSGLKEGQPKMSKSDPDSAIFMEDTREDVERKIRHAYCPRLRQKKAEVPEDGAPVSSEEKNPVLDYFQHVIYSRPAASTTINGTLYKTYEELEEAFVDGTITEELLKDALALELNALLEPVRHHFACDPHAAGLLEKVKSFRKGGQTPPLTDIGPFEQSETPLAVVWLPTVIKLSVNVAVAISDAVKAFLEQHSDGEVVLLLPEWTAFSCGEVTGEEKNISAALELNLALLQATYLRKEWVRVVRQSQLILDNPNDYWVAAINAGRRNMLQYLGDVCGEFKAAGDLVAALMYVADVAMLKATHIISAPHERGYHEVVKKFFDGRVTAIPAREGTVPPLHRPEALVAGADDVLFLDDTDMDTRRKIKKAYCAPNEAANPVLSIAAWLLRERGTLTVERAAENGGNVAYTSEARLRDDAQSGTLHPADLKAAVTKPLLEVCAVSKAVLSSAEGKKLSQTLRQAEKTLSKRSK
Kind of assay: Trypanosoma cruzi tyrosyl tRNA synthetase (TcYRS) _High Tyrosine SOP. Further: in the data most compounds retested in dose-response had high values. Format: functional. The note with it: 30 µM.

For assay [8], the target named is T4, Tyrosyl-tRNA synthetase, putative (Trypanosoma cruzi (strain CL Brener)). The assay is described as follows: Trypanosoma cruzi tyrosyl tRNA synthetase (TcYRS) SOP. Format: functional. The note with it: 30 µM.
The target in assay [9] is Chromo domain-containing protein 1 (Saccharomyces cerevisiae (strain ATCC 204508 / S288c) (Baker's yeast)) (UniProt P32657). The assay is described as follows: ScCHD-1 Enzyme Inhibition Assay. Further: in the data most compounds retested in dose-response had high values. Format: functional. Conditions: 30 µM.
Sequence of Chromo domain-containing protein 1 (Saccharomyces cerevisiae (strain ATCC 204508 / S288c) (Baker's yeast)) (P32657 whole entry, the tested form may be a part): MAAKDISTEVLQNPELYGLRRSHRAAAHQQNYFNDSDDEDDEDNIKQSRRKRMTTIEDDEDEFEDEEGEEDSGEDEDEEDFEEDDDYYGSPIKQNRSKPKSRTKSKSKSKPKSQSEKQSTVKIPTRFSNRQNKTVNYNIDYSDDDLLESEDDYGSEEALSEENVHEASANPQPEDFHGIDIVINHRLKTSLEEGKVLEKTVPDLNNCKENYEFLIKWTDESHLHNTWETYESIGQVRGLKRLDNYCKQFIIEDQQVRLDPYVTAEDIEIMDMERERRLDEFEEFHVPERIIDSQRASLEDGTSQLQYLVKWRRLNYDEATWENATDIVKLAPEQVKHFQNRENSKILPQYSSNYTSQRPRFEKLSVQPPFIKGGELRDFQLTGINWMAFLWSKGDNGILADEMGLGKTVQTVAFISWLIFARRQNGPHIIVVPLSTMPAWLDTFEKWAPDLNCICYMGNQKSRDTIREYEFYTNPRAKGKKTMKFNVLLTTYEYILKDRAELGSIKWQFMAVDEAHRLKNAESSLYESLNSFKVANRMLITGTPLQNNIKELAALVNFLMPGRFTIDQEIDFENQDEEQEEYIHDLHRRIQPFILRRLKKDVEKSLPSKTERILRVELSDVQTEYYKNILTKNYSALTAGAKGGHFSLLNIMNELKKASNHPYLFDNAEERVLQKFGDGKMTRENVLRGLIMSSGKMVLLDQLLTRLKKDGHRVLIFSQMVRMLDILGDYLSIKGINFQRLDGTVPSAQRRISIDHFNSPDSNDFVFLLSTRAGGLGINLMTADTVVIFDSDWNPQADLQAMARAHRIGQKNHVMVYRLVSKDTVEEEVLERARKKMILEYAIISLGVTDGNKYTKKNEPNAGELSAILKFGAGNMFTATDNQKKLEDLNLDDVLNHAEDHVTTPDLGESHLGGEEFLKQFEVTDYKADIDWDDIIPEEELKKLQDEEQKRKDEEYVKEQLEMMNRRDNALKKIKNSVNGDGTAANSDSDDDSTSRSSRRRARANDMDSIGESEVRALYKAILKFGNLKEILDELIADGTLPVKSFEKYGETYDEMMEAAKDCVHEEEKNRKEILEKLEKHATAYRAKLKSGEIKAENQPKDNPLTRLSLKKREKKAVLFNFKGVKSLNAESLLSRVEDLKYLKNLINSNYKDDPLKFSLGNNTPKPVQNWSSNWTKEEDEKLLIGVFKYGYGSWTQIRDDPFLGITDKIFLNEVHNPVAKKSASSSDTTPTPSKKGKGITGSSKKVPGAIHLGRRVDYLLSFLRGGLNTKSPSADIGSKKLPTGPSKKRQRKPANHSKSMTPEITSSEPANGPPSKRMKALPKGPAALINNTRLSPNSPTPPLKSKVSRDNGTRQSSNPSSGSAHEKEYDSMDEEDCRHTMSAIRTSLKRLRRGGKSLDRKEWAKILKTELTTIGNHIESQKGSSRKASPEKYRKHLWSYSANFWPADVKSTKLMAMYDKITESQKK

Consider `CCc1csc(C2CCCN(C(=O)C3=NN(CC)C(=O)CC3)C2)n1` (stereo unspecified), for which the Percent Effect in assay [1] was -3.73%; in assay [2], 7.79%; in assay [3], -3.68%; in assay [4], 5.23%; in the assay with Trypanosoma cruzi, 6.37%; in assay [5] it was 2.13%. Moreover, the Percent Effect in assay [6] is -5.07%; in the assay filed under Homo sapiens it was 11.1%; in assay [7], 4.85%; in assay [8] it was 12.2%; in [9] it was -7.52%.

For `O=C([C@H]1C[C@H]2OCC[C@H]2N(C(=O)c2ccncc2)C1)N1CCCCO1`, the Percent Effect in [1] was -6.09%; in assay [2], 16%; in [3], -5.71%; in assay [4], -0.495%; in the assay with Trypanosoma cruzi it was 6.56%; in assay [5], -43.9%. In addition, the Percent Effect in assay [6] is 6.33%; in the assay filed under Homo sapiens, -5.77%; in assay [7], 4.17%; in assay [8] it was 5%; in [9], -6.72%.

Turning to `Cn1ccnc1CNC(=O)N1CCCC(Cc2nccn2C)C1` (stereo unspecified), the Percent Effect in assay [1] is -8.83%; in [2] it was -2.7%; in assay [3] it was 9.59%; in assay [4] it was -1.15%; in the assay on Trypanosoma cruzi, -3.71%; in assay [5] it was -0.833%. In addition, the Percent Effect is 2.28% in [6]; -4.83% in the assay listed under Homo sapiens; 10.9% in assay [7]; 1.22% in [8]; 1.72% in assay [9].

For the compound `COCc1cccc(C(=O)N2CCCCC2c2nccs2)c1` (stereo unspecified), the Percent Effect in [1] is -2.42%; in assay [2], -2.7%; in [3] it was -6.81%; in [4], -4.58%; in the assay with Trypanosoma cruzi it was 5.75%; in assay [5], 2.81%. For the same compound, the Percent Effect in assay [6] is 7.75%; in the assay filed under Homo sapiens, -4.26%; in assay [7], 3.45%; in [8], 3.7%; in assay [9], -4.87%.

In the case of `CC(=O)N1CCC(Cc2cnc(-c3c(C)nn(C)c3C)cn2)C1` (stereo unspecified), the Percent Effect is -3.33% in assay [1]; 0% in assay [2]; 8.59% in [3]; 5.11% in assay [4]; 5.71% in the assay with Trypanosoma cruzi; -8.62% in [5]. Besides, the Percent Effect in assay [6] was 2.2%; in the assay listed under Homo sapiens it was -21.9%; in assay [7], 4.25%; in assay [8], 6.41%; in assay [9], -1.12%.

As for `COc1ccc(CN2CC[C@H]3[C@H]2CCN3C(=O)c2cnn(C)c2)cc1`, the Percent Effect was -0.777% in assay [1]; 13.5% in [2]; 4.48% in [3]; -12.3% in [4]; -3.23% in the assay on Trypanosoma cruzi; 2.87% in [5]. The Percent Effect in assay [6] was 12.2%; in the assay filed under Homo sapiens, 9.65%; in assay [7] it was 1.08%; in assay [8], 7.69%; in assay [9], -5.75%.

As to `Cc1nn(CC(=O)N2CCN(c3ccccc3F)CC2)c(C)c1Cl`, the Percent Effect in assay [1] is 0.317%; in assay [2], 15.6%; in assay [3], 4.64%; in assay [4], 2.9%; in the assay with Trypanosoma cruzi, 1.87%; in assay [5] it was -24.8%. In addition, the Percent Effect turned out to be 25.5% in [6]; 9.79% in the assay filed under Homo sapiens; 4.3% in assay [7]; 23.5% in assay [8]; 1.69% in assay [9].

Take `CN(C)C(=O)[C@@H]1C[C@@H]2CCN(Cc3nccs3)C[C@@H]2O1`: the Percent Effect in assay [1] was -4.02%; in [2], 2.7%; in [3], 4.31%; in [4], -1.06%; in the assay with Trypanosoma cruzi, -3.62%; in assay [5], -3.5%. In addition, the Percent Effect in assay [6] is 21.8%; in the assay filed under Homo sapiens, -10.8%; in assay [7], 4.32%; in [8], 7.69%; in [9], 3.4%.

As to `Cn1nc(CNC(=O)c2ccc(Cl)cc2)c2c1CCOC2`, the Percent Effect in assay [1] is -1.53%; in assay [2], 2.6%; in assay [3], 6.72%; in [4], 8.57%; with Trypanosoma cruzi, 0.0986%; in [5] it was -3.23%. Further, the Percent Effect is 1.22% in assay [6]; 5.87% in the assay filed under Homo sapiens; 4.23% in [7]; 6.41% in assay [8]; -3.86% in [9].

With `Cc1nc(N2CCN(C(=O)C(C)(C)C)CC2)cc(-n2cnc(C)c2C)n1`, the Percent Effect in [1] was -3.24%; in assay [2], 10.4%; in assay [3], 2.15%; in [4] it was 6.33%; in the assay on Trypanosoma cruzi, 6.2%; in assay [5] it was -44.1%. For the same compound, the Percent Effect in [6] was 22.3%; in the assay listed under Homo sapiens, 4.66%; in assay [7] it was 3.23%; in [8], 8.64%; in assay [9], -4.66%.

In the case of `CCCNC(=O)c1ccc2c(c1)C(=O)N(CC(C)C)C2=O`, the Percent Effect in assay [1] was -2.78%; in assay [2], -8.11%; in assay [3], 0.767%; in [4], 5.78%; in the assay with Trypanosoma cruzi, -2.32%; in assay [5] it was -10%. For the same compound, the Percent Effect in assay [6] is 3.45%; in the assay listed under Homo sapiens, 0.98%; in assay [7], 0.529%; in assay [8], 2.44%; in assay [9], -2.46%.
